PubChem BioAssay (Tox21)
Inconclusive results are not listed. Activity calls are given as the source filed them. Calls follow the shape of the full dose curve.

assay: qHTS assay to identify small molecule agonists of the endoplasmic reticulum stress response signaling pathway - cell viability counter screen (AID 1159517); settings: ESRE-bla HeLa viability, CellTiter-Glo luminescence, 5 h; series mostly up to 61 µM; activity change, negative = cytotoxicity: at the top concentration; also: nearly all actives have a fitted effect of over 50% in size
From the text: U.S. Tox21 Program National Center for Advancing Translational Sciences [NCATS] NIH Chemical Genomics Center [NCGC] U.S. Environmental Protection Agency [EPA] National Institutes of Environmental Health Sciences [NIEHS] National Toxicology Program [NTP] U.S. Food and Drug Administration [FDA] Tox21 Assay Overview: Endoplasmic Reticulum (ER) plays an important role in cellular signaling, protein folding/maturation, stress response, lipid biosynthesis, calcium storage and release etc. Under stress conditions, proteins in ER misfold or unfold, and leading to the expression of ER stress responsive genes. ER stress has been associated with a variety of pathophysiological conditions such as cancer, inflammation, neurodegenerative diseases, diabetes, ischemic heart disease etc. To identify the compounds that induce ER stress response, an ER stress reporter cell line, CellSensor ESRE-bla HeLa (Life Technologies, Carlsbad, CA) containing a beta-lactamase reporter gene under control of the Endoplasmic reticulum Stress Response Element (ESRE) was used to screen Tox21 10K compound library. The cytotoxicity of the Tox21 compound library against the ESRE-bla HeLa cell line was tested in parallel by measuring cell viability using the CellTiter-Glo assay in the same wells.
Tox21 Assay Protocol Summary: ESRE-bla HeLa cells were dispensed at 1,500 cells/6 uL of assay medium per well into black wall/clear-bottom 1536-well plates using a Multidrop Combi (ThermoFisher Scientific, Waltham, MA) dispenser. After the assay plates were incubated at 37 C and 5% CO2 for an overnight, 23 nL of compounds dissolved in DMSO, positive controls or DMSO only was transferred to the assay plate by a Pintool station (Kalypsys, San Diego, CA). The assay plates were incubated at 37 C and 5% CO2 for 5 hr. One uL of LiveBLAzer B/G FRET substrate (Life Technologies) was added using a FRD (Flying Reagent Dispenser, Aurora Discovery, San Diego, CA) and the plates were incubated at room temperature for 2 hr. Fluorescence intensity (405 nm excitation, 460 nm and 530 nm emissions) was measured using an Envision plate reader (PerkinElmer, Shelton, CT). For cytotoxicity, 4 ul/well of CellTiter-Glo reagent was added into the assay plates using an FRD. After 30 min incubation at room temperature, the luminescence intensity was measured using a ViewLux plate reader (PerkinElmer).
% is scaled to controls: 0 for no effect and ±100 for the full control effect; potency is read from the fitted curve at half-maximal effect.

SMILES | activity change, negative = cytotoxicity | Potency
NNC(=O)c1cccnc1 | -1.19% [at 78.8 µM] (inactive) | 
CC[C@H]1C[C@H]2[C@@H]3CCC4=CC(=O)CC[C@@H]4[C@H]3CC[C@]2(C)[C@H]1O | -11.3% (inactive) | 
CC1(C)CCC(Cc2ccc(Cl)cc2)C1(O)Cn1cncn1 (stereo not given) | -10.4% (inactive) | 
Clc1cc(C(Cl)(Cl)Cl)cnc1Cl |  | 11 µM (active)
Nc1ccc(N=Nc2ccc(-c3ccc(N=Nc4c(S(=O)(=O)O)cc5cc(S(=O)(=O)O)c(N=Nc6ccccc6)c(O)c5c4N)cc3)cc2)c(N)c1 | -10.7% (inactive) | 
O=S(=O)(Cl)c1ccccc1 | 14.4% [at 78.8 µM] (inactive) | 
CC1Sc2c(C(=O)O)c(=O)c3cc(F)c(N4CCNCC4)cc3n21 (stereo not given) | 11.4% (inactive) | 
O=C(Nc1ccccc1)Nc1ccnc(Cl)c1 | 3.44% (inactive) | 
C=CCC1([C@H](C)CCC)C(=O)NC(=O)NC1=O | -6.67% (inactive) | 
NC(=O)CI | -4.54% [at 78.8 µM] (inactive) | 
CNC(C)Cc1ccccc1OC (stereo not given) | 3.79% (inactive) | 
COc1c(C(C)(C)C)cc([N+](=O)[O-])c(C)c1[N+](=O)[O-] | 2.2% (inactive) | 
COC1=CC(=O)O[C@@H](CCc2ccccc2)C1 | -14.5% [at 78.8 µM] (inactive) | 
ClP(Cl)(Cl)(Cl)Cl | -15.4% [at 78.8 µM] (inactive) | 
CC(=O)NC1CCSC1=O (stereo not given) | 7.43% (inactive) | 
C=CC(=O)OCCCCO | -5.96% (inactive) | 
COc1nn(C(=O)NS(=O)(=O)c2ccccc2OC(F)(F)F)c(=O)n1C | 3.71% (inactive) | 
O=[N+]([O-])c1ccccc1CCl | -1.86% [at 78.8 µM] (inactive) | 
O=NN1CCNCC1 | 0.847% [at 78.8 µM] (inactive) | 
C=C(C#N)CCC#N | 1.39% (inactive) | 

SMILES | activity change, negative = cytotoxicity | Potency
N#Cc1ccc(Cl)cc1 | -4.34% (inactive) | 
Nc1ccc([N+](=O)[O-])cc1[N+](=O)[O-] | -11.6% (inactive) | 
O=C(NC(=O)c1c(F)cccc1F)Nc1cc(Cl)c(Oc2ncc(C(F)(F)F)cc2Cl)c(Cl)c1 | -4.41% (inactive) | 
CC(c1ccc(O)cc1)(c1ccc(O)cc1)c1ccc(O)cc1 | 16.8% (inactive) | 
COc1cc(CC(C)N)cc2c1OCO2 (stereo not given) | -12.2% [at 78.8 µM] (inactive) | 
Oc1ccc(Cl)c(Cl)c1Cl | 1.72% [at 78.8 µM] (inactive) | 
CO/N=C(/C(=O)OC)c1ccccc1COc1ccccc1C | 3.68% (inactive) | 
CCn1cc[n+](C)c1 |  | inactive
COc1cc(Cl)c(OC)cc1Cl | -12.7% (inactive) | 
C=CC(=O)OC | -10.6% [at 78.8 µM] (inactive) | 
Cc1ccccc1C(=O)Nc1cccc(OC(C)C)c1 | -5.57% (inactive) | 
N#CCC#N | -9.25% (inactive) | 
CCCN(CCC)c1c([N+](=O)[O-])cc(S(C)(=O)=O)cc1[N+](=O)[O-] | 6.34% (inactive) | 
Clc1ccc(C2(Cn3cncn3)CC(Br)CO2)c(Cl)c1 (stereo not given) | -26.2% (inactive) | 
Cc1ccc(-c2c(Cl)nc(C#N)n2S(=O)(=O)N(C)C)cc1 | -1.66% (inactive) | 
CS/C(C)=N/OC(=O)N(C)SN(C)C(=O)O/N=C(\C)SC | -19.1% (inactive) | 
O=C(N[C@H](c1ccccc1)[C@@H]1CN2CCC1CC2)c1c(Cl)ccc(C(F)(F)F)c1Cl | 8.05% [at 78.8 µM] (inactive) | 
C[C@]12CC[C@H]3[C@@H](CCC4=CC(=O)CC[C@@H]43)[C@@H]1CC[C@@H]2OC(=O)CCC1CCCCC1 | 13.5% (inactive) | 
COc1ccc(-c2ccccc2)cc1NNC(=O)OC(C)C | -6.66% [at 78.8 µM] (inactive) | 
O=Cc1ccc(Cl)cc1Cl | -7.36% [at 78.8 µM] (inactive) | 
